According to the supplement of paper PMC11732987, “Enantioselective OTUD7B fragment discovery through chemoproteomics screening and high-throughput optimisation” (Communications Chemistry, 2025):

Assays:
Assay in all cases: log2 ratio of Biotin-Ahx-Ub-VS probe labelling (fragment/DMSO); higher = less target engagement (more negative = stronger competition), active = hit call of the paper (q ≤ 0.05, log2 ratio ≤ -1)
Conditions in all cases: compound concentration: 200 uM; treatment time: 3 h
USP42 = target: T1, USP42 (UniProt Q9H9J4)
T1 sequence (whole entry): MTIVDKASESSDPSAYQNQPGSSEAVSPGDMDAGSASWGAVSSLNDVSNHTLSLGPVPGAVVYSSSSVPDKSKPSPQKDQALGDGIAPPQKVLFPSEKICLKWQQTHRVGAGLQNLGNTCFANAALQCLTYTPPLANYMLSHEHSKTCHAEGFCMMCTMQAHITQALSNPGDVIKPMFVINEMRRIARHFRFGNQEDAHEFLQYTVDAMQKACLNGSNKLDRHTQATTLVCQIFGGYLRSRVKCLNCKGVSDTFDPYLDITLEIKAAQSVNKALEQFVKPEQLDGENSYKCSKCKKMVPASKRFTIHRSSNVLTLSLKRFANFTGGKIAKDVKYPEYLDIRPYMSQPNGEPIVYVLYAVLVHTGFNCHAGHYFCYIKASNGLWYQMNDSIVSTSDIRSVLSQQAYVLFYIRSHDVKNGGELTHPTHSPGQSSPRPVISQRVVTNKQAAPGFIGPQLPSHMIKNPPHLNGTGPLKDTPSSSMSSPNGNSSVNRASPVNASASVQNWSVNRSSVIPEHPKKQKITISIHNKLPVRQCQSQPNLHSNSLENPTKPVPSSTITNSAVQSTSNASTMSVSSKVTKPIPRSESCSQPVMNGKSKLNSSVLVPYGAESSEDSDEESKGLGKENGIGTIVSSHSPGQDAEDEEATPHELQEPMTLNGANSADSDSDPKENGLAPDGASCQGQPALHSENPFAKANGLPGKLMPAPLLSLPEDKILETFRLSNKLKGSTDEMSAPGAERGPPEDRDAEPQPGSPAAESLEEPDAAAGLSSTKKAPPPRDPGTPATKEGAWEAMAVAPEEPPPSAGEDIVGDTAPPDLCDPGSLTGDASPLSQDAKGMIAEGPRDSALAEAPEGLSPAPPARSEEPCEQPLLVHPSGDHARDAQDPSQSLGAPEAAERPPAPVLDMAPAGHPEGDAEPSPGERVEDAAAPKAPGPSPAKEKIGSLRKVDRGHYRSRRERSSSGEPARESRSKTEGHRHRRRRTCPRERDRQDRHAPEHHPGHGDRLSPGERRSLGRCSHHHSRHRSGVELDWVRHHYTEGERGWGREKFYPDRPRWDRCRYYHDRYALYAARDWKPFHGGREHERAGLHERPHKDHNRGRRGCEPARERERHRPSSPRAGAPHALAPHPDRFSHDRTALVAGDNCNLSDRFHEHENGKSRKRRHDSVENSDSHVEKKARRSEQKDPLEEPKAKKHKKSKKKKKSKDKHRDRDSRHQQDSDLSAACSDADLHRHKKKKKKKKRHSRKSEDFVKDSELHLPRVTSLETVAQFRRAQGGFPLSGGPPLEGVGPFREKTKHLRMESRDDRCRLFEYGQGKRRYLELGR
In short: (§1)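 HEK293T lysate in Tris/CHAPS/IGEPAL buffer with protease inhibitors (495 µg per sample) was given fragment at 200 µM or vehicle for 3 h, in triplicate. It then received Biotin-Ahx-Ub-VS at 0.5 µM final for 1 h. Labelled DUBs were NeutrAvidin-enriched, digested with LysC and trypsin, and run by diaPASEF LC-MS/MS. Values are average log2 fragment/vehicle ratios by unpaired t-test on global-median-normalised Spectronaut quantities of proteins with ≥2 unique peptides.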

USP46 = USP46 (UniProt P62068)
In short: as §1

USP47 = target: T2, USP47 (UniProt Q96K76)
T2 sequence (whole entry): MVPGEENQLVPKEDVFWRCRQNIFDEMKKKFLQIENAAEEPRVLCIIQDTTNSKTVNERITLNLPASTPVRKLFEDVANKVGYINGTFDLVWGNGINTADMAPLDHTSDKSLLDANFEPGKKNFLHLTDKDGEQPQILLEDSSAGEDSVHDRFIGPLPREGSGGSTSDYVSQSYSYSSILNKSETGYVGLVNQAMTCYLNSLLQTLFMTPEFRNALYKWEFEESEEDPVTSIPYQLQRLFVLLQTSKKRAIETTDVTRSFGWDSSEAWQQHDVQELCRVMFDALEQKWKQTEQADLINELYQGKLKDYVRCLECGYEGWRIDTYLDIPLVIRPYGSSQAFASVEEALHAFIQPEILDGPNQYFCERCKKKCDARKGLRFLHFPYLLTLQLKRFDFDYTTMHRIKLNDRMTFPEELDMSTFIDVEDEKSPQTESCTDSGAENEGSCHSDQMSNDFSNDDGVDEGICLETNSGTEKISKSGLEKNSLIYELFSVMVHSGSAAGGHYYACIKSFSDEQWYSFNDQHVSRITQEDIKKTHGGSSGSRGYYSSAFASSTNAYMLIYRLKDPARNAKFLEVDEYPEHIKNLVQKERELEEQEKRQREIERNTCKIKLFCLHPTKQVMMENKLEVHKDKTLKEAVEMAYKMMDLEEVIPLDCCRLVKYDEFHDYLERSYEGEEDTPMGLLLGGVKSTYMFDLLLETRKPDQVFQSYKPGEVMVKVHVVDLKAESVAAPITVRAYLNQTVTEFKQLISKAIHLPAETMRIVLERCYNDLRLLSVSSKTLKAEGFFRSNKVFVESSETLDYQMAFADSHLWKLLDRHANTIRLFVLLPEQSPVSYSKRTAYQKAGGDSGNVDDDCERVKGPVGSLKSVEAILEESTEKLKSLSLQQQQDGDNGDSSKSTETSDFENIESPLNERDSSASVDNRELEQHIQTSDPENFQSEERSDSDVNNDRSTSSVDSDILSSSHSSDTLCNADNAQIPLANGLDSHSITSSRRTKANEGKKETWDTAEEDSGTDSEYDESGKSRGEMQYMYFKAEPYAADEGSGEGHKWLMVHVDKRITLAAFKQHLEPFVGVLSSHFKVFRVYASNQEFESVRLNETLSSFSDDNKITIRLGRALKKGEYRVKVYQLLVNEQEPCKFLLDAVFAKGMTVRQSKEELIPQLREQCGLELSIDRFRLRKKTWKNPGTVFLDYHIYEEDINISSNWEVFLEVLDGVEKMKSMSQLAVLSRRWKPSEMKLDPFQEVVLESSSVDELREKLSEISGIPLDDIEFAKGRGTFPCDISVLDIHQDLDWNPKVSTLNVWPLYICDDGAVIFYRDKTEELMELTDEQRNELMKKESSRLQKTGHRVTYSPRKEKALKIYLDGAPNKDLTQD
In short: as §1

USP48 = target: T3, USP48 (UniProt Q86UV5)
T3 sequence (whole entry): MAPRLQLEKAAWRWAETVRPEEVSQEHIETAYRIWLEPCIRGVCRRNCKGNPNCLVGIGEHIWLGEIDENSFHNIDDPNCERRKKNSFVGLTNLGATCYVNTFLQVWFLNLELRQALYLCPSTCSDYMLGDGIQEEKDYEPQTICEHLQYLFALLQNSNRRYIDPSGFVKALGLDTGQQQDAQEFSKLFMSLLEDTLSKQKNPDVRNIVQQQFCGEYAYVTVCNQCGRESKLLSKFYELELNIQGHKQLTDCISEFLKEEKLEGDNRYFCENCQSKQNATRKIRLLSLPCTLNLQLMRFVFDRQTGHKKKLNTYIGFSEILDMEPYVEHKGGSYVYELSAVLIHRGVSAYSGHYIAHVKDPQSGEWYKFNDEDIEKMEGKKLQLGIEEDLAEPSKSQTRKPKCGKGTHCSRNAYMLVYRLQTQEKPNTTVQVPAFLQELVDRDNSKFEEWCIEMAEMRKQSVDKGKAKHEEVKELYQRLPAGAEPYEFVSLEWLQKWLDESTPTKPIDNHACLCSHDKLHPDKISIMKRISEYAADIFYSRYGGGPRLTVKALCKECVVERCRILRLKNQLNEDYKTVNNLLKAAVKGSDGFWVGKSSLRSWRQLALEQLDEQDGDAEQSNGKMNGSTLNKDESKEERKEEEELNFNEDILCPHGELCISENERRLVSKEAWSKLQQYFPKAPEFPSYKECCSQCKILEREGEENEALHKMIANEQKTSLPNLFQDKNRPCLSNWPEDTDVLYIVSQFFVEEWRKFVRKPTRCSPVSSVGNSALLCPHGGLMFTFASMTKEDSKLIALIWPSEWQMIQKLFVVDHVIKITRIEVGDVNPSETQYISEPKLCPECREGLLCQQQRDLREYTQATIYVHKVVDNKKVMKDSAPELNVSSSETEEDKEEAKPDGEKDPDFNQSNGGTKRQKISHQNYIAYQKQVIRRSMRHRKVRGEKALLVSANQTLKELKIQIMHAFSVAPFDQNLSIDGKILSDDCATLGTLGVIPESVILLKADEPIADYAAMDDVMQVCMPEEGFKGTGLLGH
In short: as §1

USP5 = target: T4, USP5 (UniProt P45974)
T4 sequence (whole entry): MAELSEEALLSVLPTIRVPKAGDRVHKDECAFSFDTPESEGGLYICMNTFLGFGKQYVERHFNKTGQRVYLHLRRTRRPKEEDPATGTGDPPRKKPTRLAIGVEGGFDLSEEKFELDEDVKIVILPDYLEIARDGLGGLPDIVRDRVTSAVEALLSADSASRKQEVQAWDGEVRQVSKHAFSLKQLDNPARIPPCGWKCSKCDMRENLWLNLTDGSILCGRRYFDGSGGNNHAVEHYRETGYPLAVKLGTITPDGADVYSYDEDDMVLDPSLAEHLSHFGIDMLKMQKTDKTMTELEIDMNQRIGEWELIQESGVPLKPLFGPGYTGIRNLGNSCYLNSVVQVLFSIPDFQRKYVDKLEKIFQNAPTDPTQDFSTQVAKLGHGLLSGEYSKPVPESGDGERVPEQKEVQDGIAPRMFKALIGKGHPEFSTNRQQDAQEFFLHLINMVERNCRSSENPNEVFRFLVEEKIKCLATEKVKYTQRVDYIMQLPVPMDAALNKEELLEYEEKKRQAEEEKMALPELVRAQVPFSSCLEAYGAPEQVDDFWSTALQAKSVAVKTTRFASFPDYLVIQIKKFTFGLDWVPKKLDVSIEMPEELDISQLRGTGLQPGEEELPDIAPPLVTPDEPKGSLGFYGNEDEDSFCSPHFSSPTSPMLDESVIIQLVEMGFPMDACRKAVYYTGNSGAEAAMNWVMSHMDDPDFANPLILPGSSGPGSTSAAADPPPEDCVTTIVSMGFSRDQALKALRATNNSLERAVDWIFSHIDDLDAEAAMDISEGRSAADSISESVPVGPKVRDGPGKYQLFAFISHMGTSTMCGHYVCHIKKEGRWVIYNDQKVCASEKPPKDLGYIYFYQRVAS
In short: as §1

USP54 = USP54 (UniProt Q70EL1)
In short: as §1

USP7 = USP7 (UniProt Q93009)
In short: as §1

USP8 = target: T5, USP8 (UniProt P40818)
T5 sequence (whole entry): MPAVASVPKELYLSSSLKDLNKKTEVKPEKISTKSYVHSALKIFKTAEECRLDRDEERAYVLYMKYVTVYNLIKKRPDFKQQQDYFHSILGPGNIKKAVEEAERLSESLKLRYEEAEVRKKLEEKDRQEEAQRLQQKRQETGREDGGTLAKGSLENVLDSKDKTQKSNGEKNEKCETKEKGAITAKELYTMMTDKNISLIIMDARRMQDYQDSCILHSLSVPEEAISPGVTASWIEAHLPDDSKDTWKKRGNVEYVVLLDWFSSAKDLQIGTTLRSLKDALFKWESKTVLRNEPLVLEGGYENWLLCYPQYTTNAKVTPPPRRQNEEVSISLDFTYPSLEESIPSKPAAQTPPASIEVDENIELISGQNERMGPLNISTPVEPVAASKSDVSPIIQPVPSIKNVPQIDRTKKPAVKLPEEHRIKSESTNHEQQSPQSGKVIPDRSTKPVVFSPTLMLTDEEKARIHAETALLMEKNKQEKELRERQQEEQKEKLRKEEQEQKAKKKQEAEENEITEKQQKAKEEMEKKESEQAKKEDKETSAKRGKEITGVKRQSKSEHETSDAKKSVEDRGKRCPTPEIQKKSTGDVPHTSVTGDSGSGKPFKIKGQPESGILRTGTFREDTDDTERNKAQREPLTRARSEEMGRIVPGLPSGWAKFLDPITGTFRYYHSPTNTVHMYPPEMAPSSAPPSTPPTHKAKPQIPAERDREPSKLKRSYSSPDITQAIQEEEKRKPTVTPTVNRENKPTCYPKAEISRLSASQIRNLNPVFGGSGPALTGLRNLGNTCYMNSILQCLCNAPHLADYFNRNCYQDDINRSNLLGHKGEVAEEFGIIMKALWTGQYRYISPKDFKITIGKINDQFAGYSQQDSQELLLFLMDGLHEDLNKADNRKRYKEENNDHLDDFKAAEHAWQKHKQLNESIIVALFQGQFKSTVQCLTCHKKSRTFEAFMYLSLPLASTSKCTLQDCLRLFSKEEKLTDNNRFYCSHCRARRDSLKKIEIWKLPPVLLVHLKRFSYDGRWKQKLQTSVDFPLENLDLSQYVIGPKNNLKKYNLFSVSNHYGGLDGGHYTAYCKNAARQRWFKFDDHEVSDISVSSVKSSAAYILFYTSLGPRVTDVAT
In short: as §1

Measured: log2 ratio of Biotin-Ahx-Ub-VS probe labelling

Chain of USP46 (P62068 whole entry): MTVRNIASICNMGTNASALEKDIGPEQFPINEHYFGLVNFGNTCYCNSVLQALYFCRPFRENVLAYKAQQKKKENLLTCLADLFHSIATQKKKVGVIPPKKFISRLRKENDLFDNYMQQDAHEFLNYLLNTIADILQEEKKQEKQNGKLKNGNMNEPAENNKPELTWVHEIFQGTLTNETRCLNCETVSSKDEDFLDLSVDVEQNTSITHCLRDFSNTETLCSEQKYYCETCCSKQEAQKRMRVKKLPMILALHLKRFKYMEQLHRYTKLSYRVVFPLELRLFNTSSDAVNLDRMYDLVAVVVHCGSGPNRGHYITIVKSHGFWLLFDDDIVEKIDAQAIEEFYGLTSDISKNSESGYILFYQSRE
Chain of USP7 (Q93009 whole entry, looked up): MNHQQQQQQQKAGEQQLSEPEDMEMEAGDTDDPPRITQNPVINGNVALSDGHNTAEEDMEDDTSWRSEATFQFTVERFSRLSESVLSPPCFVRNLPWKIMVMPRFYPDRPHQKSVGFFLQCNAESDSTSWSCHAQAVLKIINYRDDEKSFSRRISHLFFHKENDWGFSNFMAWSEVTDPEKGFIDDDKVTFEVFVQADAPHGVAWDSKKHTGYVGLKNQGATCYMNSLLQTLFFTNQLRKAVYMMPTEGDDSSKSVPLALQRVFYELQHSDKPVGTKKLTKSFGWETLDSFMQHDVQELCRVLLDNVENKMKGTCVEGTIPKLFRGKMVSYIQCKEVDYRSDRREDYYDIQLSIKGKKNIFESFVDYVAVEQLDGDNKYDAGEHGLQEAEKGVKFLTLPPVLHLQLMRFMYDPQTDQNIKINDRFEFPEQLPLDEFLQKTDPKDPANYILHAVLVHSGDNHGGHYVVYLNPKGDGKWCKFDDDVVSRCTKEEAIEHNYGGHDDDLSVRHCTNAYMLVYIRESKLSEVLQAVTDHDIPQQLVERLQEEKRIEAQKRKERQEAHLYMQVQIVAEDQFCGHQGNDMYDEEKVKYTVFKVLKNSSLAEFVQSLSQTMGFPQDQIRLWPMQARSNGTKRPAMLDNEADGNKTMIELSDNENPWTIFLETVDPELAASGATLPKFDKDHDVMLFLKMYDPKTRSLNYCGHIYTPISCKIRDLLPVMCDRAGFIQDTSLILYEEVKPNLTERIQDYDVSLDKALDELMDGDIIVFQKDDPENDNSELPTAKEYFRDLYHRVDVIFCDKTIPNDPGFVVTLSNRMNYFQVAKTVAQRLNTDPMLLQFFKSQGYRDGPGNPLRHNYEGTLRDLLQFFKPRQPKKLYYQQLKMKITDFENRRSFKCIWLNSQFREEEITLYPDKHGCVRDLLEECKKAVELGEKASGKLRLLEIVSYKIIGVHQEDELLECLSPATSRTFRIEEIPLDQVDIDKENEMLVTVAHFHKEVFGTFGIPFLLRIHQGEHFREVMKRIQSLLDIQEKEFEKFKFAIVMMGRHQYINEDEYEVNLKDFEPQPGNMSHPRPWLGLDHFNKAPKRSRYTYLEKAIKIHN
Chain of USP54 (Q70EL1 whole entry): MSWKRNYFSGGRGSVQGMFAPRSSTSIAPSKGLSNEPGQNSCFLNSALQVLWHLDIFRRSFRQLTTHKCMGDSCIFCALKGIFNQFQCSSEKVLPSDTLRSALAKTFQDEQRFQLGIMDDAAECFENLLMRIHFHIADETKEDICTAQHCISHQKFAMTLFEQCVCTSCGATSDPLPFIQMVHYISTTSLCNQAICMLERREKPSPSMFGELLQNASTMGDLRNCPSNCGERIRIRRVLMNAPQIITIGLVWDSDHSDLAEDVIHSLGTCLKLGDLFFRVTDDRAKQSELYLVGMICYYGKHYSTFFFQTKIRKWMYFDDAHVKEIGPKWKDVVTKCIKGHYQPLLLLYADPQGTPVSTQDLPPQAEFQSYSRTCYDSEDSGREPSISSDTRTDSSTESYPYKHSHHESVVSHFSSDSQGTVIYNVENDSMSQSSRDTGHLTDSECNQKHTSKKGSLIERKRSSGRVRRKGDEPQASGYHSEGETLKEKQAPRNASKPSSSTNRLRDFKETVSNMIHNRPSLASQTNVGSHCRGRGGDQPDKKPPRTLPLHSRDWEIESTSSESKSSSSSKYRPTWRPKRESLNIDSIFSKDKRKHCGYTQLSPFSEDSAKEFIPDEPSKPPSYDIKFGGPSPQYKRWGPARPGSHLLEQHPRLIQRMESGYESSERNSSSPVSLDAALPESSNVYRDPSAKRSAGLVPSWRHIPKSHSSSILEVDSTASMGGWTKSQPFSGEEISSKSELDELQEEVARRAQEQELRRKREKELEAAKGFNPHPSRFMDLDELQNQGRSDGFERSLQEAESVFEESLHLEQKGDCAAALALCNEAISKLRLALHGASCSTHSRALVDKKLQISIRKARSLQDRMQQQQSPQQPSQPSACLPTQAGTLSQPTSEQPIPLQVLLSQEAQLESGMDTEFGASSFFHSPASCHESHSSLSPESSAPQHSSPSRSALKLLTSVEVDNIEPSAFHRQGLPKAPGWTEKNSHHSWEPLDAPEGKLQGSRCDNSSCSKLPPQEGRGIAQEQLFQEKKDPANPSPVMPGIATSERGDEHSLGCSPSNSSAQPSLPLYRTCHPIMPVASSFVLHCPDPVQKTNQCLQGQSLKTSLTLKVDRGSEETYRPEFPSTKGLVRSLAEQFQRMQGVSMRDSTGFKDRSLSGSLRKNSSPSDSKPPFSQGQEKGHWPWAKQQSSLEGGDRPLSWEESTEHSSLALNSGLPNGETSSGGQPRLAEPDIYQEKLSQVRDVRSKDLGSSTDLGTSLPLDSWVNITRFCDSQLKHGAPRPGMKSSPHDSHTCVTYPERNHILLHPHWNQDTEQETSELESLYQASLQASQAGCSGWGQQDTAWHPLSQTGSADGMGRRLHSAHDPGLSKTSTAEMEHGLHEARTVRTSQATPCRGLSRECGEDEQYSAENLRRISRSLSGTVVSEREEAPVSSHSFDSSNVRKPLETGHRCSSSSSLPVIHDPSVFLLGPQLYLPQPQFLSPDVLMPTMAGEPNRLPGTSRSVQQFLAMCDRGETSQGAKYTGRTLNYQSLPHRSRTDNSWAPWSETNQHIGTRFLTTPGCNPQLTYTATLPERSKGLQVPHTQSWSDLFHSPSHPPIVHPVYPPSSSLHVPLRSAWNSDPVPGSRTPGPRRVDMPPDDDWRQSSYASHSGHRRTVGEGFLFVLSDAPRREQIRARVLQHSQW

Cc1ccc(N(CCC#N)C(=O)CCl)cc1C
active: USP48 -1.01 | USP7 -1.27
inactive: USP42 -0.126 | USP46 -0.12 | USP47 -0.28 | USP5 0.408 | USP54 -0.137 | USP8 -0.394
